According to PubChem BioAssay:
For some assays here: Results with a measured potency or affinity are listed apart. Calls of active or inactive are those of the source.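 Rule for the calls, unless noted: active = earlier screen potentiator hit that boosts the TRPC4 ion channel at some dose, with a dose response; inactive = no potentiation, no dose response, or not a prior hit.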

Experiments:
[1] = system: TRPC4 beta (transient receptor potential cation channel C4), mouse; test: activators of mouse TRPC4 channel, confirmation, cell-based, Fluo4 calcium, HEK293 TRPC4beta/mu-opioid, duplicates, 10 µM (AID 2426;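 active = fluorescence ratio normalized to control raised more than 50% in primary screen plus both repeat runs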); conditions: Fluo4 calcium fluorescence, at 10 µM; stronger effect = higher value
[2] = system: transient receptor potential cation channel C4 beta (TRPC4), mouse; test: activators of mouse TRPC4 channel, confirmation, cell-based, second round, Fluo4, HEK293 TRPC4beta/mu-opioid, 1 µM (AID 2461;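 active = primary screen active and over 50% activation in each of two duplicate runs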); conditions: Fluo4 calcium fluorescence, at 1 µM; stronger effect = higher value
[3] = system: TRPC4 (transient receptor potential cation channel C4 beta), mouse; test: positive allosteric modulators of mouse TRPC4, confirmation, cell-based, second round, Fluo-4, HEK293 TRPC4beta/mu-opioid, 1 µM (AID 2554;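 active = primary screen hit whose fluorescence ratio, in both repeats, exceeds the weak agonist control mean by 3 SD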); conditions: DAMGO EC20, Fluo-4 calcium flux, at 1 µM; stronger effect = higher value
[4] = system: TRPC4 beta (transient receptor potential cation channel C4), mouse; test: positive allosteric modulators of mouse TRPC4, confirmation, cell-based, Fluo-4, HEK293 TRPC4beta/mu-opioid (AID 2555;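 active = primary screen hit whose calcium fluorescence ratio, in both repeats, exceeds the weak agonist control mean by 3 SD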); conditions: DAMGO EC20, Fluo-4 calcium flux, at 10 µM; stronger effect = higher value
[5] = molecular target: Short transient receptor potential channel 4 (Mus musculus) (UniProt Q9QUQ5); test: inhibitors of mouse TRPC4 channel, confirmation, cell-based, Fluo4, HEK293 TRPC4beta/mu-opioid (AID 2636;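 active = calcium signal cut by more than 3 SD below the full-agonist control yet still positive, in both repeats and the earlier primary screen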); conditions: DAMGO, Fluo4 calcium flux, at 10 µM; stronger effect = higher value
Short transient receptor potential channel 4 (Mus musculus), sequence (Q9QUQ5 whole entry, looked up): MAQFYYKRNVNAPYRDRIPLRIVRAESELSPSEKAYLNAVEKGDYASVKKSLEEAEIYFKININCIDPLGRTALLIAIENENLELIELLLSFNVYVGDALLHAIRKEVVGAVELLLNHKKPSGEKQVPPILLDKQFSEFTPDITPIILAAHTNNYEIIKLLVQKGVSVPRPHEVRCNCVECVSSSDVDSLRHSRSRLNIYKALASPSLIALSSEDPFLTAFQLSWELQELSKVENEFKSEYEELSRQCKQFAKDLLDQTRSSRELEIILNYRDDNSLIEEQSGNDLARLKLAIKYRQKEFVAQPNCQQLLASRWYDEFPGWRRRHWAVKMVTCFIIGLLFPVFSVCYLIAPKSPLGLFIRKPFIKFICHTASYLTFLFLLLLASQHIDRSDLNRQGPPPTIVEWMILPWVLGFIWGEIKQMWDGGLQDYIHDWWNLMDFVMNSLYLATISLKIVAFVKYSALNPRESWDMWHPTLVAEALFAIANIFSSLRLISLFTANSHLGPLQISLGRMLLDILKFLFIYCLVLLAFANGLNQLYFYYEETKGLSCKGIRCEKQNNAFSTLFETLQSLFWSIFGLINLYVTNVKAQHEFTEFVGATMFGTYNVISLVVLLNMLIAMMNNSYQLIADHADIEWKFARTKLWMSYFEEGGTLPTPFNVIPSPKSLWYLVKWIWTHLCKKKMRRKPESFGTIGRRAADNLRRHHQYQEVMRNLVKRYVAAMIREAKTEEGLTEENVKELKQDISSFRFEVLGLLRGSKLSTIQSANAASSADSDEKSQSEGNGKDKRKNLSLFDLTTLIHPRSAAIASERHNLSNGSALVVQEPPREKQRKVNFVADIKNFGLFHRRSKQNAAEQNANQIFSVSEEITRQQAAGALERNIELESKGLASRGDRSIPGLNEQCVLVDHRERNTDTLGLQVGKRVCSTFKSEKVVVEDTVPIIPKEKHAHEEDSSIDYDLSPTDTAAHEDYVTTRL

[6] = molecular target: Short transient receptor potential channel 4 (Mus musculus) (UniProt Q9QUQ5); test: inhibitors of mouse TRPC4 channel, confirmation, cell-based, second round, Fluo4, HEK293 TRPC4beta/mu-opioid, 1 µM (AID 2637;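 active = calcium signal ratio cut to more than 3 SD under the fully stimulated control mean yet still positive, in both repeats and the primary screen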); conditions: Fluo4 calcium flux, DAMGO, at 1 µM; stronger effect = higher value
[7] = molecular target: Short transient receptor potential channel 4 (Mus musculus) (UniProt Q9QUQ5); test: mouse TRPC4 channel activators, dose response, cell-based, HEK293 TRPC4/mu-opioid, Fluo-4 calcium (AID 434937;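 active = primary screen activator hit with a dose response curve and TRPC4 channel activation at any tested dose; inactive = no activation, no dose response, or not a primary hit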)
[8] = molecular target: Short transient receptor potential channel 4 (Mus musculus) (UniProt Q9QUQ5); test: TRPC4 positive allosteric modulators, dose response, cell-based, HEK293 TRPC4/mu-opioid, Fluo-4 calcium, EC20 DAMGO (AID 434941);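 note: calcium entry triggered by an EC20 dose of DAMGO at the co-expressed mu-opioid receptor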
[9] = molecular target: Short transient receptor potential channel 4 (Mus musculus) (UniProt Q9QUQ5); test: mouse TRPC4 channel inhibitors, dose response, cell-based, HEK293 TRPC4/mu-opioid, Fluo-4 calcium (AID 434942;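 active = primary screen inhibitor hit that blocks the TRPC4 channel at some tested dose, yielding a dose curve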)
[10] = molecular target: Short transient receptor potential channel 6 (Mus musculus) (UniProt Q61143); test: inhibition of mouse TRPC6 channel, confirmation, selectivity assay for TRPC4 inhibitor project, cell-based, HEK293, membrane potential dye, duplicate (AID 434948;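 active = active in primary screen and both duplicates, each dropping signal beyond three positive-control SD with fluorescence still positive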); conditions: HEK293 TRPC6, membrane potential dye fluorescence, at 10 µM, stimulated with maximal-effect acetylcholine; stronger effect = higher value
Short transient receptor potential channel 6 (Mus musculus), sequence (Q61143 whole entry, looked up): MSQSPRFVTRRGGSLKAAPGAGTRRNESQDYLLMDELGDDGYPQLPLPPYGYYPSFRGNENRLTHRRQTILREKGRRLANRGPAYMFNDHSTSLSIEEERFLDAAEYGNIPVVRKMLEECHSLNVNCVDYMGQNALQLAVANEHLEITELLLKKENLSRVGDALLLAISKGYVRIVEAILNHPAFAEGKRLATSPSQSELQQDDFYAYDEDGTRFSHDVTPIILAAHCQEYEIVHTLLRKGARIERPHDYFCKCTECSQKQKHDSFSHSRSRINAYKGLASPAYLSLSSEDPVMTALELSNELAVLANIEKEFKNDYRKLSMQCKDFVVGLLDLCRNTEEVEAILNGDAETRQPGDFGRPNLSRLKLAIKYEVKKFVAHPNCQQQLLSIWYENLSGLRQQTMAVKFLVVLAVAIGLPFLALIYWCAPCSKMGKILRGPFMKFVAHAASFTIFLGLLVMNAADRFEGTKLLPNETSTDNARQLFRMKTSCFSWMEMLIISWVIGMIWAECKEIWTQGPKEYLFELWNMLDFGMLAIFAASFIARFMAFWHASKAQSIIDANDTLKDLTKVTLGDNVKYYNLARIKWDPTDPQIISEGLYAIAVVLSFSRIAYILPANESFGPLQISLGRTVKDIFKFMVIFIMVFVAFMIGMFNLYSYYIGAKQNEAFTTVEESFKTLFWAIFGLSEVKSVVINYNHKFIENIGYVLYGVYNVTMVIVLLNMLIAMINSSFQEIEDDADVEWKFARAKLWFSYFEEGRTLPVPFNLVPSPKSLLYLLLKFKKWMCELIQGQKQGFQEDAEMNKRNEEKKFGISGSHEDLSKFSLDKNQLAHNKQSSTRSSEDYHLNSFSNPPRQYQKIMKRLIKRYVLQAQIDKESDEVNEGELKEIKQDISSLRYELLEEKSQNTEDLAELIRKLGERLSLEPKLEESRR

[11] = molecular target: Short transient receptor potential channel 6 (Mus musculus) (UniProt Q61143); test: activation of mouse TRPC6 channel, confirmation, selectivity assay for TRPC4 activator project, cell-based, HEK293, membrane potential dye, duplicate (AID 434950;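 active = membrane potential signal rise above negative control mean plus 3 SD in both duplicates, also active in the earlier TRPC4 screen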); conditions: HEK293 TRPC6, membrane potential fluorescence, at 10 µM; stronger effect = higher value
[12] = molecular target: Short transient receptor potential channel 6 (Mus musculus) (UniProt Q61143); test: TRPC6 potentiation by TRPC4 potentiator hits, confirmation, selectivity assay for TRPC4 potentiator project, HEK293 cells, membrane potential dye, duplicate (AID 434952;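 active = compound raising the membrane signal above positive-control mean plus 3 SD in both repeats, and a primary screen hit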); conditions: HEK293 TRPC6, membrane potential dye fluorescence, at 10 µM, maximal acetylcholine added after compound; stronger effect = higher value
[13] = molecular target: Short transient receptor potential channel 4 (Mus musculus) (UniProt Q9QUQ5); test: calcium flux activators in TRPC4/5HT1a cells, counter-screen for TRPC4 activator project, cell-based, second counter screen, HEK293 TRPC4/5HT1a, Fluo-4 (AID 434977;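 active = calcium signal rise above buffer-control mean plus 5 SD in both duplicates, and also a hit in the primary screen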;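 for activation: plate controls were assay buffer for no effect and maximal serotonin response for full effect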); conditions: Fluo-4 calcium flux, at 10 µM; stronger effect = higher value
[14] = calcium flux inhibitors in TRPC4/5HT1a cells, confirmation, counter-screen for TRPC4 inhibitor project, cell-based, second counter screen, HEK293 TRPC4/5HT1a, Fluo-4 (AID 434978;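 active = primary screen active whose calcium signal fell more than 3 SD beyond the full-serotonin control mean in both duplicate plates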;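 note: serotonin given first at submaximal then at maximal dose after compound preincubation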); conditions: Fluo-4 calcium flux, at 10 µM, serotonin added to trigger calcium flux; stronger effect = higher value
[15] = system: TRPC4 (mouse), co-expressed with 5HT1a in HEK293; test: calcium flux potentiators in TRPC4/5HT1a cells, confirmation, counter-screen for TRPC4 potentiator project, cell-based, second counter screen, HEK293 TRPC4/5HT1a, Fluo-4 (AID 434979;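 active = signal rise over 3 SD above mean of control wells given weak agonist, in both repeats and first screen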); conditions: Fluo-4 calcium flux, at 10 µM, serotonin added at its EC20 dose; stronger effect = higher value
[16] = calcium flux activation in mu-opioid HEK293 cells, confirmation, counter-screen for TRPC4 activator project, cell-based, HEK293 mu-opioid receptor line (AID 449723;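 active = hit in primary screen, with calcium signal over 5 SD above buffer well mean in both duplicates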;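 note: counter screen cells carry the mu-opioid receptor alone and lack TRPC4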); conditions: Fluo-4 calcium fluorescence, at 10 µM; stronger effect = higher value
[17] = calcium flux enhancement in mu-opioid HEK293 cells, confirmation, counter-screen for TRPC4 allosteric potentiator project, cell-based, HEK293 mu-opioid receptor line (AID 449724;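 active = calcium signal rise more than 3 SD above the low-dose agonist control mean, in both duplicate plates and the primary screen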); conditions: Fluo-4 calcium flux, at 10 µM, compound added before EC20 DAMGO stimulus; stronger effect = higher value

CC1=C(C(=O)NCCN2CCN(C)CC2)C2(CCC(C)CC2)OC1=O (configuration not stated)
outcome [1]: inactive
outcome [2]: inactive
outcome [3]: inactive
outcome [4]: inactive
outcome [5]: inactive
outcome [6]: inactive
outcome [7]: inactive
outcome [8]: inactive
outcome [9]: inactive
outcome [10]: inactive
outcome [11]: inactive
outcome [12]: inactive
outcome [13]: inactive
outcome [14]: inactive
outcome [15]: inactive
outcome [16]: inactive
outcome [17]: inactive

O=C(c1coc2ccc(O)c(CN3CCOCC3)c12)C1CC1
outcome [1]: inactive
outcome [2]: inactive
outcome [3]: inactive
outcome [4]: inactive
outcome [5]: inactive
outcome [6]: inactive
outcome [7]: inactive
outcome [8]: inactive
outcome [9]: inactive
outcome [10]: inactive
outcome [11]: inactive
outcome [12]: inactive
outcome [13]: inactive
outcome [14]: inactive
outcome [15]: inactive
outcome [16]: inactive
outcome [17]: inactive

O=C1NC(c2ccccc2)=C(c2nc3ccccc3s2)C(c2ccccc2)N1 (configuration not stated)
outcome [1]: inactive
outcome [2]: inactive
outcome [3]: inactive
potentiation [4]: 14% (active)
outcome [5]: inactive
outcome [6]: inactive
outcome [7]: inactive
outcome [8]: inactive
outcome [9]: inactive
outcome [10]: inactive
outcome [11]: inactive
outcome [12]: inactive
outcome [13]: inactive
outcome [14]: inactive
potentiation [15]: 24.2% (active)
outcome [16]: inactive
outcome [17]: inactive

O=C(Cc1ccccc1)Nc1cccc(NC(=O)c2cccs2)c1
outcome [1]: inactive
outcome [2]: inactive
outcome [3]: inactive
outcome [4]: inactive
outcome [5]: inactive
outcome [6]: inactive
outcome [7]: inactive
outcome [8]: inactive
outcome [9]: inactive
outcome [10]: inactive
outcome [11]: inactive
outcome [12]: inactive
outcome [13]: inactive
outcome [14]: inactive
outcome [15]: inactive
outcome [16]: inactive
outcome [17]: inactive

Cc1ccccc1-c1n[nH]c(=S)n1Cc1ccccc1
outcome [1]: inactive
outcome [2]: inactive
outcome [3]: inactive
outcome [4]: inactive
outcome [5]: inactive
outcome [6]: inactive
outcome [7]: inactive
outcome [8]: inactive
outcome [9]: inactive
outcome [10]: inactive
outcome [11]: inactive
outcome [12]: inactive
outcome [13]: inactive
outcome [14]: inactive
outcome [15]: inactive
outcome [16]: inactive
outcome [17]: inactive

COc1ccc(Cl)c2sc(N(CCN(C)C)C(=O)c3ccc4c(c3)OCCO4)nc12
outcome [1]: inactive
outcome [2]: inactive
potentiation [3]: 9% (active)
potentiation [4]: 26% (active)
outcome [5]: inactive
outcome [6]: inactive
outcome [7]: inactive
outcome [8]: inactive
outcome [9]: inactive
outcome [10]: inactive
outcome [11]: inactive
outcome [12]: inactive
outcome [13]: inactive
outcome [14]: inactive
outcome [15]: inactive
outcome [16]: inactive
outcome [17]: inactive

Cc1cccc(NC(=O)c2cc([N+](=O)[O-])ccc2N2CCN(C)CC2)c1
outcome [1]: inactive
outcome [2]: inactive
outcome [3]: inactive
outcome [4]: inactive
outcome [5]: inactive
outcome [6]: inactive
outcome [7]: inactive
outcome [8]: inactive
outcome [9]: inactive
outcome [10]: inactive
outcome [11]: inactive
outcome [12]: inactive
outcome [13]: inactive
outcome [14]: inactive
potentiation [15]: 18.8% (active)
outcome [16]: inactive
outcome [17]: inactive

CN(CCNC(=O)c1ccc(/C=N/O)nc1)Cc1ccccc1
outcome [1]: inactive
outcome [2]: inactive
potentiation [3]: 18% (active)
potentiation [4]: 8% (active)
outcome [5]: inactive
outcome [6]: inactive
outcome [7]: inactive
outcome [8]: inactive
outcome [9]: inactive
outcome [10]: inactive
outcome [11]: inactive
outcome [12]: inactive
outcome [13]: inactive
outcome [14]: inactive
potentiation [15]: 19.6% (active)
outcome [16]: inactive
outcome [17]: inactive

CC(C)(C)NC(=S)N/N=C\c1ccc(-c2ccc([N+](=O)[O-])cc2)o1
outcome [1]: inactive
outcome [2]: inactive
outcome [3]: inactive
outcome [4]: inactive
outcome [5]: inactive
outcome [6]: inactive
outcome [7]: inactive
outcome [8]: inactive
outcome [9]: inactive
outcome [10]: inactive
outcome [11]: inactive
potentiation, percent of control [12]: 142% (active)
outcome [13]: inactive
outcome [14]: inactive
potentiation [15]: 15.4% (active)
outcome [16]: inactive
outcome [17]: inactive

Cc1ccc(-n2c(C)cc(C)c(C#N)c2=O)cc1Cl
outcome [1]: inactive
outcome [2]: inactive
outcome [3]: inactive
outcome [4]: inactive
outcome [5]: inactive
outcome [6]: inactive
outcome [7]: inactive
outcome [8]: inactive
outcome [9]: inactive
outcome [10]: inactive
outcome [11]: inactive
outcome [12]: inactive
activation [13]: 11.4% (active)
outcome [14]: inactive
outcome [15]: inactive
outcome [16]: inactive
outcome [17]: inactive

CCCCn1c(N)c(N(CCOC)C(=O)c2ccc(-c3ccc(C(C)=O)cc3)o2)c(=O)[nH]c1=O
outcome [1]: inactive
outcome [2]: inactive
outcome [3]: inactive
outcome [4]: inactive
outcome [5]: inactive
outcome [6]: inactive
outcome [7]: inactive
outcome [8]: inactive
outcome [9]: inactive
outcome [10]: inactive
outcome [11]: inactive
outcome [12]: inactive
outcome [13]: inactive
outcome [14]: inactive
outcome [15]: inactive
outcome [16]: inactive
outcome [17]: inactive

CCSc1nnc([C@H](Cc2c[nH]c3ccccc23)NC(=O)OC(C)(C)C)o1
outcome [1]: inactive
outcome [2]: inactive
outcome [3]: inactive
outcome [4]: inactive
outcome [5]: inactive
outcome [6]: inactive
outcome [7]: inactive
outcome [8]: inactive
outcome [9]: inactive
outcome [10]: inactive
outcome [11]: inactive
outcome [12]: inactive
outcome [13]: inactive
outcome [14]: inactive
potentiation [15]: 13.1% (active)
outcome [16]: inactive
outcome [17]: inactive

COC(=O)c1ccccc1N=Nc1c(C)[nH][nH]c1=O
outcome [1]: inactive
outcome [2]: inactive
outcome [3]: inactive
potentiation [4]: 73% (active)
outcome [5]: inactive
outcome [6]: inactive
outcome [7]: inactive
outcome [8]: inactive
outcome [9]: inactive
outcome [10]: inactive
outcome [11]: inactive
outcome [12]: inactive
outcome [13]: inactive
outcome [14]: inactive
potentiation [15]: 14.7% (active)
outcome [16]: inactive
outcome [17]: inactive

O=C(c1ccncc1)N1c2ccccc2Sc2ccccc21
outcome [1]: inactive
outcome [2]: inactive
outcome [3]: inactive
outcome [4]: inactive
outcome [5]: inactive
outcome [6]: inactive
outcome [7]: inactive
outcome [8]: inactive
outcome [9]: inactive
outcome [10]: inactive
outcome [11]: inactive
outcome [12]: inactive
outcome [13]: inactive
outcome [14]: inactive
outcome [15]: inactive
outcome [16]: inactive
outcome [17]: inactive

COc1ccc(OCC(=O)NC2CCCN(Cc3ccc(Cl)cc3)C2)cc1 (configuration not stated)
outcome [1]: inactive
outcome [2]: inactive
potentiation [3]: 26% (active)
outcome [4]: inactive
outcome [5]: inactive
outcome [6]: inactive
outcome [7]: inactive
outcome [8]: inactive
outcome [9]: inactive
outcome [10]: inactive
outcome [11]: inactive
outcome [12]: inactive
outcome [13]: inactive
outcome [14]: inactive
potentiation [15]: 15.2% (active)
outcome [16]: inactive
outcome [17]: inactive

CN(C)S(=O)(=O)c1cccc(COC(=O)c2ccc(Cl)cc2O)c1
outcome [1]: inactive
outcome [2]: inactive
outcome [3]: inactive
potentiation [4]: 21% (active)
outcome [5]: inactive
outcome [6]: inactive
outcome [7]: inactive
outcome [8]: inactive
outcome [9]: inactive
outcome [10]: inactive
outcome [11]: inactive
outcome [12]: inactive
outcome [13]: inactive
outcome [14]: inactive
potentiation [15]: 41.5% (active)
outcome [16]: inactive
outcome [17]: inactive
